Reference: PubChem BioAssay (NCI)
Compounds without any hit were thinned out: in the full panel of roughly 79,000, 15% have a hit. Unmarked numbers belong to inactive results. The source made the active and inactive calls. Rule as the data show it: active = growth inhibition above about 70%; inactive = the rest.

How the values were obtained:
[1] = NCI Yeast Anticancer Drug Screen. Data for the rad50 strain (AID 155);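 also: 0% = growth of vehicle-only cultures of the same strain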; conditions: S. cerevisiae rad50 strain growth inhibition; at 50.0 µM; hits give high values
Method in brief: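 Readout: growth inhibition relative to vehicle-treated cultures. Compound exposure was carried out in a genetically defined yeast strain deficient in DNA damage repair.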

[2] = NCI Yeast Anticancer Drug Screen. Data for the mec2-1 strain (AID 157); conditions: S. cerevisiae mec2-1 strain, at 50.0 µM, hits give high values
Method in brief: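 Cells of the genetically defined mec2-1 yeast strain are incubated with test compound. Inhibition of growth is calculated against vehicle-treated controls.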

[3] = NCI Yeast Anticancer Drug Screen. Data for the sgs1 mgt1 strain (AID 161);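 also: 0% = growth of cultures given vehicle only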; conditions: S. cerevisiae sgs1 mgt1 strain, at 50.0 µM, hits give high values
Method in brief: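 Mutant yeast exposed to compound; growth scored against vehicle-only wells.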

[4] = NCI Yeast Anticancer Drug Screen. Data for the cln2 rad14 strain (AID 165);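 also: 0% = growth equal to vehicle treated cultures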; conditions: S. cerevisiae cln2 rad14 strain, at 50.0 µM, hits give high values
Method in brief: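 The screen exposed genetically defined yeast (cln2 rad14) to test compounds and scored growth inhibition relative to vehicle-treated controls.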

[5] = NCI Yeast Anticancer Drug Screen. Data for the bub3 strain (AID 167); conditions: S. cerevisiae bub3 mutant strain, at 50.0 µM, hits give high values
Method in brief: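 Readout: yeast growth inhibition, expressed relative to vehicle-only wells. The test organism is a mutant strain from a panel with lesions in DNA repair or checkpoint genes.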

[6] = NCI Yeast Anticancer Drug Screen. Data for the mlh1 rad18 strain (AID 175); conditions: S. cerevisiae mlh1 rad18 strain growth inhibition; at 50.0 µM; hits give high values
Method in brief: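 Compound-treated yeast growth, normalised to vehicle controls. Strain bears defined DNA repair mutations.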

| SMILES | growth inhibition [1] | growth inhibition [2] | growth inhibition [3] | growth inhibition [4] | growth inhibition [5] | growth inhibition [6] |
| --- | --- | --- | --- | --- | --- | --- |
| CCNc1ccc(N=Nc2ccc(-c3ccc(N=Nc4ccc(NCC)c5ccccc45)c(OC)c3)cc2OC)c2ccccc12 | -1.15% | 18.1% | 5.55% | 23.3% | 26.9% | 36% |
| Cc1nc(N)c(N=O)c(=O)[nH]1 | 13.2% | 8.75% | 14.2% | 9.5% | 10.9% | 7.35% |
| CCCOC(=O)/C(C)=C\c1ccccc1 | 21% | 15.9% | 17.6% | 15.3% | -0.6% | 16.9% |
| OCCSCCCCCSCCO | -2.6% | -7.7% | -7.3% | -2.15% | -7.4% | -15.3% |
| COc1ccc(NC(C)=O)c(C(O)CCNC(C)=O)c1 (stereo unspecified) | -14.1% | -13.3% | -25.9% | -7.8% | -40.1% | -28.5% |
| CCCCOP(=O)(OCCCC)C(c1ccccc1)(c1ccccc1)c1ccccc1 | 48.9% | 42.5% | 49.8% | 42.5% | 5.9% | 59.6% |
| O=C1c2cc3c(cc2C(=O)c2[nH]ncc21)OCO3 | 60.5% | 30.4% | 16.7% | -20.2% | 19.1% | 17.2% |
| O=C(O)c1ccccc1[N+](=O)[O-] | -4.1% | 10.1% | -9.5% | 1.3% | -4.3% | 10.8% |
| COc1ccc([N+](=O)[O-])cc1F | 10.9% | -12.8% | 5.5% | -6.9% | 8.25% | 31.8% |
| CC(C)C(NC(=O)OC(C)(C)C)C(=O)O (stereo unspecified) | -11.3% | 1.2% | 14.7% | -66.3% | 9.45% | -6.9% |
| CCCCN(CCCC)/C(=C/C(=O)OC)C(=O)OC | 20.1% | 8.55% | 10.1% | 14.2% | 26.9% | 13.6% |
| CC1C(c2ccccc2)=C(c2ccccc2)C(c2ccccc2)=C(c2ccccc2)C1c1ccccc1 (stereo unspecified) | 27.6% | -19.8% | 2.6% | -5.55% | -1.2% | -10.7% |
| Cc1c(C)c(C(=O)O)c(C)c(C)c1C(=O)O | 25.9% | -8.1% | 17.9% | 9.1% | 24.4% | 0.05% |
| O=[N+]([O-])c1ccc(/C=C/c2cc(N(CCO)CCO)c3ccccc3n2)cc1 | 8.35% | -1.05% | -31.2% | -11.1% | -0.4% | -2.95% |
| COC(=O)C1(O)CCC(C)CC1 (stereo unspecified) | 14.4% | -9.25% | -8.65% | -26.3% | 2.1% | 14.8% |
| C#CCC1CCCC/C1=N\Nc1ccc([N+](=O)[O-])cc1[N+](=O)[O-] (stereo unspecified) | 2.25% | 3.2% | -4.4% | -1.75% | 4.4% | 4.1% |
| CCCCCCCCCCCCCCCCCC(=O)N1CC[N+](C)(C)CC1 | 99.7% (active) | 99.7% (active) | 99.7% (active) | 99% (active) | 99.3% (active) | 99.5% (active) |
| CCOC(=O)CCCCCOC1CCCCO1 (stereo unspecified) | 7.4% | 18.2% | 11.2% | -0.1% | -7.35% | -10.5% |
| COc1ccc(C(=O)C[n+]2cc(Br)cc3ccccc32)cc1 | -3.1% | 11.8% | 1.5% | 22.9% | -3.05% | 54.5% |
| O=C(CCl)NC(=O)NC1=C(Cl)C(=O)c2ccccc2C1=O | 98% (active) | 98.6% (active) | 98.3% (active) | 97.7% (active) | 98.3% (active) | 97.7% (active) |
| CCNC(=S)NCC | -11.2% | -28.8% | 20.6% | 6.7% | 0.4% | 17.5% |

| SMILES | growth inhibition [1] | growth inhibition [2] | growth inhibition [3] | growth inhibition [4] | growth inhibition [5] | growth inhibition [6] |
| --- | --- | --- | --- | --- | --- | --- |
| CC(=O)OC1C=CCC2C(=O)C3=C(C(=O)c4ccccc4C3=O)C(=O)C12 (stereo unspecified) | 72.6% (active) | 21.3% | 28% | 36.6% | 65% | 33.2% |
| Cc1ccc(S(=O)(=O)C(=S)N(C)N(C)C)cc1 | 18.2% | 25.4% | 36.4% | -12.9% | 25.4% | 88% (active) |
| O=C1CCN2C=CC=CC2=N1 | -14.6% | -8.6% | 2.15% | -26.6% | -19% | 6.95% |
| S=C(Cc1cccnc1)N1CCOCC1 | -7.85% | 41.5% | 8.2% | -27.9% | 5.15% | 45.5% |
| COc1ccc(CCN=C(N)CCl)cc1 | 11.8% | 10.8% | 7.4% | 6.65% | 18.9% | -2% |
| CCOC(=O)CCc1cn2cc(Br)nc(OC)c2n1 | -18.6% | -38% | 14.6% | 19.9% | 3.7% | -13.6% |
| C/C(=C\c1ccc(Cl)cc1)C(C)(C)C(=O)O | 15.1% | -23.2% | -1.25% | -6.95% | 11% | 19.6% |
| CCOC(=O)c1cc2c([N+](=O)[O-])cccc2[nH]1 | 18.4% | -5.9% | -2.2% | -35.5% | 6.45% | 13.7% |
| Cc1nn(C23CC4CC(CC(C4)C2)C3)c(C(Cl)Cl)c1Cl | -4.4% | -7.95% | 2.7% | -8.75% | 2.05% | 4.7% |
| CCCCOC(=O)c1ccc(Cl)c(Cl)c1 | -1.7% | -3.2% | -14.9% | -32.9% | 3% | 7.45% |
| COc1ccc(C2(C)OC(=O)c3ccccc32)c2ccccc12 (stereo unspecified) | 71% (active) | 49.9% | 46.3% | 39.2% | 73.2% (active) | 65.7% |
| Cc1[nH]c2ccccc2c1C1=CC(=O)c2ccccc2C1=O | 8.55% | 18% | 21.6% | 2.6% | -1% | 13.8% |
| CCOC(=O)c1cnc2cc3c(cc2c1Nc1cccc(C)c1C)OCO3 | -9.9% | -7.35% | -16.4% | -13% | 3.5% | -6.6% |
| CCCCCCCCCC(=O)OCC1OC(n2cc(F)c(=O)[nH]c2=O)C(N)C(OC(=O)CCCCCCCCC)C1O (stereo unspecified) | 42.8% | 5.6% | 17.1% | 57.6% | 8.85% | 8.15% |
| CC1(Br)CP(=O)(c2ccccc2)CC1Br (stereo unspecified) | -9.2% | -11.9% | 9.5% | -24.4% | 21.1% | -6% |
| CC(=O)OC1=C(OC(C)=O)N(S(=O)(=O)c2ccc(C)cc2)CCc2ccccc21 | 31.4% | 20.4% | 36.6% | 26.5% | 6.5% | 36% |
| CCOC(=O)CC(C(C)=O)C(=O)OCC (stereo unspecified) | 14.9% | 12.3% | -3.55% | -29.6% | 5.6% | -1.4% |
| CCCCCCCCCCCCCCCCCC(=O)OCC1OC(OC)C(NC(=O)N(CCCl)N=O)C(O)C1O (stereo unspecified) | 16.3% | -6.85% | -4.8% | 13.7% | 21.4% | 9.15% |
| Clc1ccc(OCCSCCCCCCCCCCSCCOc2ccc(Cl)cc2)cc1 | -2% | -3.4% | 13.9% | -24% | -8.7% | -21.1% |
| CN1Cc2ccccc2-c2ccccc2C1 | 4.35% | 1.8% | -5.95% | -32.8% | 4.7% | -2% |
